Screening data (PubChem)
KB-V1 MDR tox: kills drug-selected multidrug resistant KB-V1 cells. KB-V1 MDR cells viability, CellTiter-Glo, 72 h. Potency, µM (highest dose often 46.1 µM), usual class: cytotoxic. 3.4% of 400,000 active; further: potency means the concentration at half of the fitted maximal effect; on the % scale 0 is the no-effect control and ±100 the full control effect; nearly all actives have a fitted effect of over 60% in size
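Cytotoxicity toward P-gp-expressing KB-V1 cells was determined as loss of CellTiter-Glo luminescence after 72 h at 37 degrees C. Compounds were tested in quantitative HTS format across a concentration range, with curves fitted to normalized data.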
S-ASM inh: human S-ASM enzyme inhibition. 0.006% of 340,000 active. Potency, µM (titrated, usually from 57.5 µM), without a hit: at the highest dose activity change, negative = inhibition, most hits filed as inhibitors. placental ASM, HMU-PC fluorogenic substrate, 60 min. AID 504937; further: potency means the concentration at half of the fitted maximal effect
Target sequence (P17405 47-631 limits assumed): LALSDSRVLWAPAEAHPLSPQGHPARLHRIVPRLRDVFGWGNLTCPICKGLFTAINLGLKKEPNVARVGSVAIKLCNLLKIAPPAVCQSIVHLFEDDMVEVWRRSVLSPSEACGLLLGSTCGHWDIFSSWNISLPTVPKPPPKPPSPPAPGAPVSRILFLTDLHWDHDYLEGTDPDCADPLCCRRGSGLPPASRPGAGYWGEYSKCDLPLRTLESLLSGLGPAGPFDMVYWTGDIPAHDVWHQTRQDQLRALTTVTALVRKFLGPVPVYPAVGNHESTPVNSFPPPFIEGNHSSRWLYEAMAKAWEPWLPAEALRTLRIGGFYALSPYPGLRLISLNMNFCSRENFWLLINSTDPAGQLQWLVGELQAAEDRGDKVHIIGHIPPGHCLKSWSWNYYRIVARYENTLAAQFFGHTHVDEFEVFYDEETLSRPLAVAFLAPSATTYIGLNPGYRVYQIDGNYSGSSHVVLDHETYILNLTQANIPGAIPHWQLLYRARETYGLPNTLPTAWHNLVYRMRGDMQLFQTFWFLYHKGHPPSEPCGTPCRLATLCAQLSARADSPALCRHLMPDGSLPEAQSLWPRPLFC
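Steps: dispense placental human ASM, pin compound, wait 10 min at room temperature, add HMU-PC0 substrate at 9 uM final, incubate 60 min at 37 °C, add stop solution raising pH to 10, read fluorescence.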
KB-3-1 tox: kills parental KB-3-1 adenocarcinoma cells; KB-3-1 viability, CellTiter-Glo ATP luminescence, 72 h; 1.4% of 400,000 active; Potency, µM (titrated, usually from 46.1 µM), usual class: cytotoxic; further: potency means the concentration at half of the fitted maximal effect; on the % scale 0 is the no-effect control and ±100 the full control effect; nearly all actives have a fitted effect of over 60% in size
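Cytotoxicity in the drug-sensitive parental line KB-3-1 was scored as loss of CellTiter-Glo luminescence following 72 h incubation with compound. Values come from curve fitting of normalized concentration-response data.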
SW480 rereplic: DNA re-replication induction in SW480 cells | SW480 DNA re-replication, Hoechst DNA content imaging, 48 h | Potency, µM (doses to about 46.1 µM), for inactives: top-dose re-replication activation, usual class: activators | 1.8% of 340,000 active | AID 624297; further: potency means the concentration at half of the fitted maximal effect; % of control where 0% means no effect; nearly all actives have a fitted effect of over 55% in size
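Compounds, transferred as 23 nL by pin tool, were incubated with cells for 48 hr; DNA content per nucleus was then quantified by Hoechst staining and fluorescence plate imaging.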
MCF10A rerep: induces DNA re-replication in MCF 10a normal breast cells | MCF 10A DNA re-replication, Hoechst nuclear intensity, 48 h | Potency, µM (doses to about 46.1 µM), for inactives: top-dose activity, positive = re-replication, hits mostly activators | 2.9% of 350,000 active | AID 624296; further: potency means the concentration at half of the fitted maximal effect; % of control where 0% means no effect; nearly all actives have a fitted effect of over 50% in size
Giardia kill: kills Giardia lamblia; AID 540267; activity change, % at 7.66 µM, hits read low; Giardia lamblia trophozoite viability; 0.15% of 340,000 active; in the data active means activity change below about -80%; inconclusive means between about -30% and that limit;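 further: parasites exposed to compound for two days anaerobically before the ATP read; on the % scale 0 is the no-effect control and ±100 the full control effect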
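Anaerobic 48 hrs incubation at 37 deg C of 100 trophozoites/well with test compounds; ATPLite 1-Step luminescence, 15-30 min RT, reports cellular ATP as viability.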
An asterisk follows results filed as active; i = inactive; ? = inconclusive; nt = no result given. Rows were chosen to be rich in hits. Some 6.9% of all compounds tested hit in one or more screens of this group. Unless noted, the call rests on the fitted dose curve; in most records, active means well fitted curve in the direction sought with a large enough effect; inconclusive means small, poorly fitted or top-dose-only effect, or another doubt; inactive means no such curve, though single readings can be large; an effect the other way counts as inactive or inconclusive.

SMILES	KB-V1 MDR tox	S-ASM inh	KB-3-1 tox	SW480 rereplic	MCF10A rerep	Giardia kill
COc1ccc(/C=C(\NC(=O)c2ccc(C)cc2)C(=O)NCCCn2ccnc2)cc1OC	i	11%	i	-5%	-1%	29
O=C1c2ccccc2C(=O)N1c1cccc(N2C(=O)c3ccccc3C2=O)n1	i	nt	i	nt	nt	-13
O=C1CCC[C@@H]2C[C@@]3(C[C@@H]4CCN1[C@H]24)Nc1ccccc1NC3=NC1CCCCC1	i	nt	i	nt	nt	nt
CC(C)(C)NC(=O)[C@H]1CN(Cc2cccnc2)CCN1C[C@@H](O)C[C@@H](Cc1ccccc1)C(=O)N[C@H]1c2ccccc2C[C@H]1O	nt	nt	nt	3%	?	nt
O=C(NCc1ccco1)C(c1ccccc1)N(CC1CCCO1)C(=O)Cn1nnc2ccccc21 (configuration not stated)	21µM*	-1%	i	?	-4%	15
COc1ccccc1NC(=S)N(Cc1ccco1)Cc1cc2cc(C)cc(C)c2[nH]c1=O	2.9µM*	-6%	6.5µM*	21µM*	13µM*	-3
NS(=O)(=O)c1ccc(N2N=C(c3ccccc3)CC2c2ccc(F)cc2)cc1 (configuration not stated)	?	i	i	21µM*	21µM*	-15
CCCCCc1ccc(-c2cn(Cc3ccc4c(c3)C(=O)c3ccccc3C4=O)nn2)cc1	i	nt	i	nt	nt	nt
Cc1cccc(-c2nsc(SCC(=O)NCc3ccco3)n2)c1	21µM*	-4%	i	-1%	12%	10
Cc1cc(C)cc(NS(=O)(=O)c2ccc(NC(=S)NC(=O)c3cccs3)cc2)c1	2.9µM*	9%	23µM*	?	?	-12
CC(=O)c1ccc(Nc2cc(C)nc3c(C)cc(C)cc23)cc1	?	29%	?	2.6µM*	?	10
COc1nc(N2CCCCCC2)nc(N2CCCCCC2)n1	15µM*	-3%	?	19%	18µM*	-7
O=C(Cn1c(=O)n(-c2ccc(F)c(Cl)c2)c(=O)c2sc3ccccc3c21)NC1CCCCC1	i	nt	i	nt	nt	nt
O=[N+]([O-])c1cc(Cl)ccc1Nc1nc(Nc2ccc(Cl)cc2[N+](=O)[O-])nc(N2CCOCC2)n1	i	nt	i	nt	nt	10
C=C1CC2C3CC[C@@]4(OCOC45COCO5)[C@@]3(C)C(O)CC2[C@@]2(C)CCC(=O)C=C12 (some centres not stated)	?	3%	i	?	5.2µM*	8
CCn1c(C)nc2cc(C(=O)N/N=C/c3ccc(O)c(O)c3O)ccc21	i	8%	i	-2%	24%	10
CSc1ccc(C(=O)C2CCCN(C(=O)c3ccsc3)C2)cc1 (configuration not stated)	?	-2%	i	-10%	-8%	6
CCN(CC)c1ccc(NC(=O)C(Cc2ccccc2)NS(=O)(=O)c2ccc(Br)s2)c(C)c1 (configuration not stated)	i	nt	i	nt	nt	nt
COC(=O)c1cc2oc(C)cc2n1Cc1ccccc1Cl	i	nt	i	nt	nt	nt
COc1ccc(N2CCN(C(=O)c3c(C)oc4ncnc(N5CCCCC5)c34)CC2)cc1	i	nt	i	nt	nt	nt
C=CCc1ccc(OCCOCCN(C)C)c(OC)c1	i	-1%	i	-2%	-3%	-8
COCCN1C[C@@H](CO)O[C@@H](n2cnc3c(NCc4ccc(F)cc4)ncnc32)C1	i	nt	i	nt	nt	nt
CCN(CC)c1ccc(/C=C/c2cccc[n+]2C)c(OC)c1	i	-25%	0.65µM*	18µM*	?	9
COc1ccc2nc(-c3ccccc3)[nH]c2c1	i	0%	i	11%	10%	?
O=C(Nc1ccccc1C(=O)N1CCCCC1)c1cccs1	i	1%	i	?	11%	21
Cc1c(C(=O)N2CCN(c3ccc(C(F)(F)F)cn3)CC2)oc2ccccc12	i	?	i	-6%	23µM*	10
O=C(Cn1ncc2ccsc2c1=O)N1CCN(c2ccccc2)CC1	i	nt	i	nt	nt	nt
Cc1ccc(C(=O)c2ccccc2C(=O)OCC(=O)Nc2ccc(SC(F)F)cc2)cc1	12µM*	-3%	i	22%	?	2
CN(C)c1ccc(C=c2c3ccccc3n3c2cc(-c2ccccc2)[n+]3C)cc1	16µM*	?	?	?	-9%	-17
CC1C(=O)N(Cc2ccccc2F)c2ccccc2N1C(=O)c1c(F)cccc1F (configuration not stated)	i	-2%	?	7%	21µM*	20
